Source: the supplement of paper PMC11732987, “Enantioselective OTUD7B fragment discovery through chemoproteomics screening and high-throughput optimisation” (Communications Chemistry, 2025)

Assays:
Experiment in all cases: log2 ratio of Biotin-Ahx-Ub-VS probe labelling (fragment/DMSO); higher = less target engagement (more negative = stronger competition), active = hit call of the paper (q ≤ 0.05, log2 ratio ≤ -1)
Details in all cases: compound concentration: 200 uM; treatment time: 3 h
USP9X = USP9X (UniProt Q93008)
Summary of the method: (§1)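 HEK293T lysate (495 µg per sample, in Tris/CHAPS/IGEPAL buffer with protease inhibitors) was treated in triplicate with fragment at 200 µM or with DMSO for 3 h. It was then treated with Biotin-Ahx-Ub-VS (0.5 µM final) for 1 h. Labelled DUBs were NeutrAvidin-enriched, digested with LysC and trypsin, and run by diaPASEF LC-MS/MS. Spectronaut label-free quantities were global-median-normalised. Values are average log2 ratios fragment/DMSO by unpaired t-test, using proteins with ≥2 unique peptides.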

UniProt O00487 = target: UniProt O00487
Summary of the method: as §1

UniProt O00507 = target: UniProt O00507
Summary of the method: as §1

UniProt P51784 = target: UniProt P51784
Summary of the method: as §1

UniProt Q5T2D3 = target: T1, UniProt Q5T2D3
T1 sequence (whole entry): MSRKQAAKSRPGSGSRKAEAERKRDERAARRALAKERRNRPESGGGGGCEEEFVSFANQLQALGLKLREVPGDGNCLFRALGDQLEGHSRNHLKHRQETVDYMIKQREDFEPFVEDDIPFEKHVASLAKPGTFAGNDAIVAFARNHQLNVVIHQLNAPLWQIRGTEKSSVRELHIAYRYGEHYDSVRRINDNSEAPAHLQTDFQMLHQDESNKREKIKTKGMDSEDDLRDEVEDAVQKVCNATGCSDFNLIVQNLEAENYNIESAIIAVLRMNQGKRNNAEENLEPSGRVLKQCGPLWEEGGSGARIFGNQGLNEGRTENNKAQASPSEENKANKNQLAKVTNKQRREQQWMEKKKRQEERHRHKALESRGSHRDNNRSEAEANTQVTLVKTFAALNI
Summary of the method: as §1

UniProt Q8TE49 = target: T2, UniProt Q8TE49
T2 sequence (whole entry): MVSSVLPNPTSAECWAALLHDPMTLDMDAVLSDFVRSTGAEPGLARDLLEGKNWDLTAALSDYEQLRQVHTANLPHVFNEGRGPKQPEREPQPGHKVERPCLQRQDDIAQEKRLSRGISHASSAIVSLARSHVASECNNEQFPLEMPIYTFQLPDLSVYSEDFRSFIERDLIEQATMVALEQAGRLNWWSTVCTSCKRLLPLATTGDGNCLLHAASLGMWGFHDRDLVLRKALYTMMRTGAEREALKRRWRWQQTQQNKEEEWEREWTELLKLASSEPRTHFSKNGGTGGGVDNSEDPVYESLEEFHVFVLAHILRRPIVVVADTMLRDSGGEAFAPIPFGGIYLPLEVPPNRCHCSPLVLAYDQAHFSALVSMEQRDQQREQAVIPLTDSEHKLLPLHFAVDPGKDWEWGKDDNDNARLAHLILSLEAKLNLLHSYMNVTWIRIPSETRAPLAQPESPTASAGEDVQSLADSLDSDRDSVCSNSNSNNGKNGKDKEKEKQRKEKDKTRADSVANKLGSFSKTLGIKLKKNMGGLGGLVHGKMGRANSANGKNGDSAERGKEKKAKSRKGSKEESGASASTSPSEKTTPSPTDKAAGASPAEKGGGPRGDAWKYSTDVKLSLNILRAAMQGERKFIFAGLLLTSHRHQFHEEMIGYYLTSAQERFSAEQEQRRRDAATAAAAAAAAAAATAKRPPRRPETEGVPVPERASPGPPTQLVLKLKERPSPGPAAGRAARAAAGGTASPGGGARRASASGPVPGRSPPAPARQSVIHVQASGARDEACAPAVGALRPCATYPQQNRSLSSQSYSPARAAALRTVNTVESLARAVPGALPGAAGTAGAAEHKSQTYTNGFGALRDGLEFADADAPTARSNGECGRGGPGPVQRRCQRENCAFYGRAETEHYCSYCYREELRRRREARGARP
Summary of the method: as §1

UniProt Q9P2H5 = target: T3, UniProt Q9P2H5
T3 sequence (whole entry): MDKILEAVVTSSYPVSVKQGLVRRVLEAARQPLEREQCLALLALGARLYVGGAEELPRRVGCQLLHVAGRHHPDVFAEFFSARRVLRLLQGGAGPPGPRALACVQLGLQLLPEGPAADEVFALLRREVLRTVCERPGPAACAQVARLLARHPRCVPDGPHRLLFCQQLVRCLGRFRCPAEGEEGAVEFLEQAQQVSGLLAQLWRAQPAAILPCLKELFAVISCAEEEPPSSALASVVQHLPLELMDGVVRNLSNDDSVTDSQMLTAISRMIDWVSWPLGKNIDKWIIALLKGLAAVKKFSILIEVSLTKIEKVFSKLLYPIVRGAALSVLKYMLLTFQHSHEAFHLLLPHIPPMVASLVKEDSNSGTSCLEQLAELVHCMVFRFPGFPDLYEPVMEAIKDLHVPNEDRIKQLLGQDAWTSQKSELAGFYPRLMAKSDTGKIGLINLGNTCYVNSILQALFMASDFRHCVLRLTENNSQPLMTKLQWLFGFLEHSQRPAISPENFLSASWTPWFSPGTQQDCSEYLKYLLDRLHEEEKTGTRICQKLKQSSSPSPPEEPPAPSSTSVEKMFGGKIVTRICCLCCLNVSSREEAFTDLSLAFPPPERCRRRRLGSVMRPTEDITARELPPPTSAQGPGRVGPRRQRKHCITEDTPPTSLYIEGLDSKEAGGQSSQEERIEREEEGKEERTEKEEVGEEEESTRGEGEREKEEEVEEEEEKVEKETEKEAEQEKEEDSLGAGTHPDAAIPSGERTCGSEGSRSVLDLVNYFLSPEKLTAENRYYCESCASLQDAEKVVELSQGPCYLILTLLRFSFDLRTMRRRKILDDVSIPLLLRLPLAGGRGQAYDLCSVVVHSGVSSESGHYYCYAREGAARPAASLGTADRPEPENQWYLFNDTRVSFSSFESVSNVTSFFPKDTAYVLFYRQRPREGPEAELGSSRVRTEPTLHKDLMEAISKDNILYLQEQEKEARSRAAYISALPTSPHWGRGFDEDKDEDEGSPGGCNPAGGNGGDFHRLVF
Summary of the method: as §1

UniProt Q9UGI0 = target: T4, UniProt Q9UGI0
T4 sequence (whole entry): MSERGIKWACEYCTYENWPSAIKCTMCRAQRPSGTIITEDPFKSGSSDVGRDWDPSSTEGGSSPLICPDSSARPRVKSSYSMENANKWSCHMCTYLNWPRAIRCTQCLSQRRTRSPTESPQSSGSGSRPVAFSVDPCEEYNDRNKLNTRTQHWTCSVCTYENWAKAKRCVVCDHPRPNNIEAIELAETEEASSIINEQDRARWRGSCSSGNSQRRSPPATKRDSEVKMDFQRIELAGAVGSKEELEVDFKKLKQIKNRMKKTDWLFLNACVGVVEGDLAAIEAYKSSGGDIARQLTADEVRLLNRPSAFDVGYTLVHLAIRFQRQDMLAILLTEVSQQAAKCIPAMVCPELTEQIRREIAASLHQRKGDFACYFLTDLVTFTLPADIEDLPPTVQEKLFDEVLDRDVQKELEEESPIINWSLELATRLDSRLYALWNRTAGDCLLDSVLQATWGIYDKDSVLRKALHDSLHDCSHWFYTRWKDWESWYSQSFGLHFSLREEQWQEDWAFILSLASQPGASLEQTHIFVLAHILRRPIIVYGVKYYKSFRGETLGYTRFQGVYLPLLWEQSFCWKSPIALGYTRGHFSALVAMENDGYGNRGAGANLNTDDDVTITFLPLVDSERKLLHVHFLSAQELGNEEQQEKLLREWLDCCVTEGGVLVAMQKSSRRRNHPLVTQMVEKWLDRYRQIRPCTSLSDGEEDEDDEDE
Summary of the method: as §1

YOD1 = target: T5, YOD1 (UniProt Q5VVQ6)
T5 sequence (whole entry): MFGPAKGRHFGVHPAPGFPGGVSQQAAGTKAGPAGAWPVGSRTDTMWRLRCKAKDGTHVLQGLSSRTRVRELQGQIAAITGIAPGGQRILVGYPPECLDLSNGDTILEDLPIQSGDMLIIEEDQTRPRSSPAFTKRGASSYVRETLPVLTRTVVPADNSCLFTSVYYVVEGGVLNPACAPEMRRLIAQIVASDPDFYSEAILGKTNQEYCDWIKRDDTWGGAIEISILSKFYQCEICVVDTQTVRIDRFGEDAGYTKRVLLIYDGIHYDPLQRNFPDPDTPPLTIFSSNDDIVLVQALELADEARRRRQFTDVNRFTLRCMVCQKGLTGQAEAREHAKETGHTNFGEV
Summary of the method: as §1

Measured: log2 ratio of Biotin-Ahx-Ub-VS probe labelling

Chain of UniProt O00507 (O00507 whole entry): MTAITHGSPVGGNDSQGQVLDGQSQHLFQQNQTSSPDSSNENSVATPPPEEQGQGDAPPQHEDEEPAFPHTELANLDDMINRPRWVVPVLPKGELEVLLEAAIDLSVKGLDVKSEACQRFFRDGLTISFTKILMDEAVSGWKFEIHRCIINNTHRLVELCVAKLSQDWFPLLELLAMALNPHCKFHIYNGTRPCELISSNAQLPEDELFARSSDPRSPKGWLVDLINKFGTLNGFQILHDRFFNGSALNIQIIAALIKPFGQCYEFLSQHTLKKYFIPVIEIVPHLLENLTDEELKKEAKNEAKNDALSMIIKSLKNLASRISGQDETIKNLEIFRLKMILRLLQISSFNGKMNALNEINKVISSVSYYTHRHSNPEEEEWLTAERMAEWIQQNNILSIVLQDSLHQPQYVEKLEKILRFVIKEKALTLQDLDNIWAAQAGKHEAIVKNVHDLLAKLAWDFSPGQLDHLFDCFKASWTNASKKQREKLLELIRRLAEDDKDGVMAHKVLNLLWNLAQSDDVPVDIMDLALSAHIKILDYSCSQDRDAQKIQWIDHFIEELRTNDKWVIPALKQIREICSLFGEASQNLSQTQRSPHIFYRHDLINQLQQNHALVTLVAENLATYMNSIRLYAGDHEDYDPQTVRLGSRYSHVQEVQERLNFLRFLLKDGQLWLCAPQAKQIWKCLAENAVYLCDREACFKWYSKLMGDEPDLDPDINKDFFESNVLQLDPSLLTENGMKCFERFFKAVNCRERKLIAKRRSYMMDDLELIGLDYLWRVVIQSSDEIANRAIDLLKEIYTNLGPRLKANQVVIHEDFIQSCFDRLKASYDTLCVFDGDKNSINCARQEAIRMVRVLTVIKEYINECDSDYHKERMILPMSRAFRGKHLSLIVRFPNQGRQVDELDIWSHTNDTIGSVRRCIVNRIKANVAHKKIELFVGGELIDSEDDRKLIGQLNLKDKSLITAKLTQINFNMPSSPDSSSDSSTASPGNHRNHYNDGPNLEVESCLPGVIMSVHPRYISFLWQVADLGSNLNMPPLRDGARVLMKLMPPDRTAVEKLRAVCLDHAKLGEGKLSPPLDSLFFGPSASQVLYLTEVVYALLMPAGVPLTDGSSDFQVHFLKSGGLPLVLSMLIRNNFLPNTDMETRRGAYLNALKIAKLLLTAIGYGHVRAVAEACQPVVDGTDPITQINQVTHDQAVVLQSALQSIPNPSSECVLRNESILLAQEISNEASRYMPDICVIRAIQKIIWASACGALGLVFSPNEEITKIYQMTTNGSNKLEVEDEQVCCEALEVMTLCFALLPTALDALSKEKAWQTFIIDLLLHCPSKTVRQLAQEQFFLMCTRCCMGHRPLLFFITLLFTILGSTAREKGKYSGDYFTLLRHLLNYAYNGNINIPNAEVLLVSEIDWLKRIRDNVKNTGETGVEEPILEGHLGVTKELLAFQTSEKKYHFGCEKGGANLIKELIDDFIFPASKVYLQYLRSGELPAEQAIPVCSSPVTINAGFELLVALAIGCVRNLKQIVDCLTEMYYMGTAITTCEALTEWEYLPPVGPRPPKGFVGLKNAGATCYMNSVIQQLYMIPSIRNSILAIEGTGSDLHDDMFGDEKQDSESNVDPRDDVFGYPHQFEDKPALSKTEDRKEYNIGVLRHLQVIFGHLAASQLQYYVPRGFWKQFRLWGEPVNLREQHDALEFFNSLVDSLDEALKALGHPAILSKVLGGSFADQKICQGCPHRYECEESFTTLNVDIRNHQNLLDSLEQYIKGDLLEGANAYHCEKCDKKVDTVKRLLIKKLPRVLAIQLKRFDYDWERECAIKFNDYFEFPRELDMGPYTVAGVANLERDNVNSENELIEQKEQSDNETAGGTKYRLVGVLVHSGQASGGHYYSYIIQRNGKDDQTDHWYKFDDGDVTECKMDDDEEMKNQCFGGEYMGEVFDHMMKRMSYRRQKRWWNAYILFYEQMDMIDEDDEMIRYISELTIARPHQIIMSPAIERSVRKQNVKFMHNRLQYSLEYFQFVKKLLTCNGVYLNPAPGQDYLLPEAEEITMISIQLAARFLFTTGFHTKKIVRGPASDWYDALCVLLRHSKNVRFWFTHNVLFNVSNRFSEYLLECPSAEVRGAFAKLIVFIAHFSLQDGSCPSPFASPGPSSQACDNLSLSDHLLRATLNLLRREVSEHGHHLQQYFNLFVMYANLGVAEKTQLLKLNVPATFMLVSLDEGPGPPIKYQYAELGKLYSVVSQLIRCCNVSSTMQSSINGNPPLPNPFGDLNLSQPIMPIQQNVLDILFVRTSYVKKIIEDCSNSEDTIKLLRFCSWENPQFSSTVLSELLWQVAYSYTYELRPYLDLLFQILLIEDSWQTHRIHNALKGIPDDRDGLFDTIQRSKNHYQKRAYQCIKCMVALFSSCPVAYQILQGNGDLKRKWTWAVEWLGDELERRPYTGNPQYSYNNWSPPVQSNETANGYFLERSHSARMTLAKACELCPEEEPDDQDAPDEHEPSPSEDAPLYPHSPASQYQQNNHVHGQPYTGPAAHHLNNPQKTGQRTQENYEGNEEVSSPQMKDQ
Chain of UniProt P51784 (P51784 whole entry): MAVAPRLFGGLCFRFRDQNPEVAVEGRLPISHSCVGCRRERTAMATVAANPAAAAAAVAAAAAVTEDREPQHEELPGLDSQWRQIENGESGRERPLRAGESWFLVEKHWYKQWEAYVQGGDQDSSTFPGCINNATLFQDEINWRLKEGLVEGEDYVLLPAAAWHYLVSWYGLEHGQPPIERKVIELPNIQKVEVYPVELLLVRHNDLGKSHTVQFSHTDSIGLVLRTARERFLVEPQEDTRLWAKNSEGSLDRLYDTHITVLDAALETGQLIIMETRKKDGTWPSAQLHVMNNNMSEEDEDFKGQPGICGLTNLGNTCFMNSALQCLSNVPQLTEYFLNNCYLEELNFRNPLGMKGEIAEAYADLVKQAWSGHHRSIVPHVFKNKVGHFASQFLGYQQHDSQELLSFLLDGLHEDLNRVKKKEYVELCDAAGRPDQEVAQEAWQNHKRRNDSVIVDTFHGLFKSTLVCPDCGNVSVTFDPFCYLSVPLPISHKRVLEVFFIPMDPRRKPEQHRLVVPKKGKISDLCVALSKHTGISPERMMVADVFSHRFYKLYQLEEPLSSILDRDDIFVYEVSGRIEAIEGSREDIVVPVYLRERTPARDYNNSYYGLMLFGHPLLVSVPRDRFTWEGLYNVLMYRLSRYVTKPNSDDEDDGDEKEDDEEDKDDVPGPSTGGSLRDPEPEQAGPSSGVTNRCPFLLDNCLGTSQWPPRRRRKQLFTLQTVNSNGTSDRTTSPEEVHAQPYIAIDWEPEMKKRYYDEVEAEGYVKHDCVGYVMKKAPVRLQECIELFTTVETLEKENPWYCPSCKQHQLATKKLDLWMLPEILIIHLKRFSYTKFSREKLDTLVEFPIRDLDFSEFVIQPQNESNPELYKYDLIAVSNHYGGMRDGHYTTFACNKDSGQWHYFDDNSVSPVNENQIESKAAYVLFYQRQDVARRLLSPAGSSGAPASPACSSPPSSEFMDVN
Chain of UniProt O00487 (O00487 whole entry): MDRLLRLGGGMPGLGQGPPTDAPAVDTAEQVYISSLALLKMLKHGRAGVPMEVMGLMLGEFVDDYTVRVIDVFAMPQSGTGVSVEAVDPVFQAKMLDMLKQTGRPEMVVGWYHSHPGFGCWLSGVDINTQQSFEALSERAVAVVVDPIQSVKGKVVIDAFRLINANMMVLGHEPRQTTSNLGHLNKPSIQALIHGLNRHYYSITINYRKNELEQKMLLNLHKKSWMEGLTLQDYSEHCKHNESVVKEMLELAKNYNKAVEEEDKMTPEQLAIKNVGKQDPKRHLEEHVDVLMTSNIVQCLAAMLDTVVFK

O=C(CCl)Nc1ccc2c(c1)OC(F)(F)O2
inactive: USP9X -0.301 | UniProt O00487 0.0325 | UniProt O00507 -0.0305 | UniProt P51784 0.0816 | UniProt Q5T2D3 -0.375 | UniProt Q8TE49 -0.815 | UniProt Q9P2H5 -0.115 | UniProt Q9UGI0 -0.637 | YOD1 -0.0381
